Compound activity: PubChem, National Center for Advancing Translational Sciences (NCATS)
HT1080-NT tox: qHTS for induction of synthetic lethality in tumor cells producing 2HG: qHTS for the HT-1080-NT fibrosarcoma cell line; Potency, µM (doses to about 46.1 µM), for the others: at the highest dose activity, negative = less viability, most hits filed as cytotoxic; AID 686970, 2013; HT-1080-NT fibrosarcoma viability, CellTiter-Glo ATP luminescence, 48 h; actives 1.6% (n = 360,000);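 note: NT is the 2HG producing partner of a matched IDH1 knockdown line; potency is the fitted concentration of half-maximal effect; 0% = DMSO-treated cells and -100% = media-only wells without cells; nearly all actives have a fitted effect of over 55% in size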
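750 cells/well, RPMI + 5% FBS; 2 h settle, compound pin-transfer, 48 h at 37 degrees C. CellTiter-Glo 10 min RT, luminescence. Normalized to DMSO and media-only wells.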
IL-1B inflam inh: qHTS for Inhibitors of Inflammasome Signaling: IL-1-beta AlphaLISA Primary Screen | THP-1 LPS/ATP IL-1B secretion, AlphaLISA, 16 h; active compounds read low | activity change, % at 57.5 µM | actives 4.7% (n = 360,000); in the data active = activity change below about -50%; inconclusive = mostly about -30% to -49%
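THP-1 cells pretreated 1 hr with compounds (up to 57.5 uM final), then stimulated with LPS (250 ng/mL final) plus ATP (1.25 mM final); secreted IL-1B measured by AlphaLISA after 16 hr, decreased signal indicating inhibition.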
HT1080 IDH1KD tx: qHTS for induction of synthetic lethality in tumor cells producing 2HG: qHTS for the HT-1080-IDH1KD cell line; HT-1080 IDH1 knockdown viability, ATP luminescence, 48 h; Potency, µM (highest dose often 46.1 µM), for inactives: at the top dose activity, negative = toxicity, usual class: cytotoxic; actives 2% (n = 360,000); AID 686971, 2013;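 note: potency is the fitted concentration of half-maximal effect; 0% = DMSO wells and -100% = cell-free medium wells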
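Luminescent ATP read-out (CellTiter-Glo, 10 min at room temperature) after 48 h compound exposure at 37 °C gave viability of IDH1-knockdown HT-1080 cells. Activity was normalised to DMSO and cell-free wells, then fitted as concentration-response curves.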
DT40 TDP1 CPT: qHTS for Inhibitors of human tyrosyl-DNA phosphodiesterase 1 (TDP1): qHTS in cells in presence of CPT; AID 686979, 2013; chicken DT40 Tdp1-/-;hTDP1 cells + 20 nM CPT, ATP luminescence, 48 h; Potency, µM (series often up to 46.2 µM), for the others: at the top dose activity change, negative = growth inhibition, most hits filed as inhibitors; actives 12% (n = 420,000); note: potency is the fitted concentration of half-maximal effect; nearly all actives have a fitted effect of over 55% in size
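Chicken DT40 Tdp1-/- cells stably complemented with human TDP1 were seeded at 400 cells/well in medium containing 20 nM camptothecin, exposed to pin-transferred compounds, and grown at 37 °C for at least 48 hr. Viability was read as ATP luminescence.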
DT40 TDP1 no CPT: qHTS for Inhibitors of human tyrosyl-DNA phosphodiesterase 1 (TDP1): qHTS in cells in absence of CPT | DT40 Tdp1-/- hTDP1 cells, no CPT, ATP luminescence, 48 h | Potency, µM (highest dose often 46.2 µM), without a hit: at the top dose activity change, negative = growth inhibition, hits mostly inhibitors | actives 15% (n = 420,000); note: potency is the fitted concentration of half-maximal effect; nearly all actives have a fitted effect of over 55% in size
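No-CPT arm: Tdp1-/-;hTDP1 DT40 cells (400/well) plus compounds, incubated ≥48 hr at 37 °C. Readout CellTiter-Glo luminescence.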
Starred values were filed as active, the others as inactive. The list is not random: actives were taken first. Their share in the collection is about 19%. Unless noted, calls come from the whole dose curve; as a rule, active = well fitted curve in the direction sought with a large enough effect; inconclusive = small, poorly fitted or top-dose-only effect, or another doubt; inactive = no such curve, though single readings can be large; an effect the other way counts as inactive or inconclusive. Unless noted, % is set by controls: 0 for no effect and ±100 for the full control effect.

For O=C(COc1ncnc2ccccc12)NCc1ccc2c(c1)OCO2 the results were HT1080-NT tox -3%, IL-1B inflam inh 15, HT1080 IDH1KD tx -1%, DT40 TDP1 CPT 0% and DT40 TDP1 no CPT -18%.
For c1ccc(Cn2nnnc2CN2CCOCC2)cc1 the results were HT1080-NT tox 1%, IL-1B inflam inh 1, HT1080 IDH1KD tx -1%, DT40 TDP1 CPT 3% and DT40 TDP1 no CPT 1%.
Screening O=C1NC(=NCc2ccccc2)S/C1=C/c1ccc(O)cc1 returned HT1080-NT tox inconclusive, IL-1B inflam inh -76*, HT1080 IDH1KD tx inconclusive, DT40 TDP1 CPT inconclusive and DT40 TDP1 no CPT 12µM*.
For Cc1cc(N2CCN(C)CC2)nc2ccc(NC(=O)Nc3ccc(F)cc3F)cc12 the results were DT40 TDP1 CPT inconclusive and DT40 TDP1 no CPT -75%.
Cc1cc(-c2cc(-c3ccc(Cl)cc3)nc(N)c2C#N)co1 was read as HT1080-NT tox inconclusive, IL-1B inflam inh 17, HT1080 IDH1KD tx inconclusive, DT40 TDP1 CPT 8.2µM* and DT40 TDP1 no CPT 21µM*.
`O=C(c1cc2ccccc2oc1=O)N1CCN(S(=O)(=O)c2ccccc2)CC1` gave HT1080-NT tox 5%, IL-1B inflam inh -2, HT1080 IDH1KD tx 0%, DT40 TDP1 CPT 11% and DT40 TDP1 no CPT -3%.
CCOC(=O)c1ccc(N2CN(CCc3ccccc3)CNC2=S)cc1 was read as HT1080-NT tox 10%, IL-1B inflam inh -10, HT1080 IDH1KD tx 1%, DT40 TDP1 CPT 16µM* and DT40 TDP1 no CPT inconclusive.
`CC1=C(C(=O)Nc2ccc(C)cc2C)C(c2sccc2C)n2ncnc2N1` (centres undefined) gave DT40 TDP1 CPT -7% and DT40 TDP1 no CPT -6%.
CC(NC(=O)CN1CCN(c2cccc(Cl)c2)CC1)c1ccccc1 (centres undefined) was read as HT1080-NT tox -3%, IL-1B inflam inh 0, HT1080 IDH1KD tx -1%, DT40 TDP1 CPT inconclusive and DT40 TDP1 no CPT -26%.
`COc1cc2c(cc1OC)CN(C(=O)c1cc(S(=O)(=O)N3CCOCC3)ccc1Cl)CC2` gave HT1080-NT tox 0%, IL-1B inflam inh -22, HT1080 IDH1KD tx -2%, DT40 TDP1 CPT inconclusive and DT40 TDP1 no CPT 21µM*.
For C=CCN(CC=C)Cc1cc(=O)oc2cc(C)c(C)cc12 the results were HT1080-NT tox 1%, IL-1B inflam inh -28, HT1080 IDH1KD tx -4%, DT40 TDP1 CPT inconclusive and DT40 TDP1 no CPT inconclusive.
For COc1ccc(C(=O)/C=C2/c3ccccc3CC(C)(C)N2C)cc1 the results were HT1080-NT tox 6.3µM*, IL-1B inflam inh 7, HT1080 IDH1KD tx 6.3µM*, DT40 TDP1 CPT 5.2µM* and DT40 TDP1 no CPT 5.2µM*.
For CCN(CC)c1ccc(NC(=O)C2CCCN(S(=O)(=O)c3cccnc3)C2)c(C)c1 (centres undefined) the results were HT1080-NT tox -5%, IL-1B inflam inh 39, HT1080 IDH1KD tx -7%, DT40 TDP1 CPT 15µM* and DT40 TDP1 no CPT 10µM*.
Screening Cc1ccc([C@@H]2C[C@H]3[C@@H](CN2S(=O)(=O)c2ccc(C)cc2)C(=O)C[C@@H](c2ccccc2F)N3S(=O)(=O)c2ccc(C)cc2)cc1 returned HT1080-NT tox 7%, IL-1B inflam inh -3, HT1080 IDH1KD tx 16%, DT40 TDP1 CPT -6% and DT40 TDP1 no CPT inconclusive.
`c1ccc2c(c1)ccc1ncccc12` gave HT1080-NT tox -7%, IL-1B inflam inh -2, HT1080 IDH1KD tx 1%, DT40 TDP1 CPT -21% and DT40 TDP1 no CPT -18%.
Cc1c(Cl)cccc1NC(=S)C(=C([O-])c1ccc(Cl)s1)[n+]1ccccc1 was read as HT1080-NT tox -9%, IL-1B inflam inh -16, HT1080 IDH1KD tx -14%, DT40 TDP1 CPT -26% and DT40 TDP1 no CPT inconclusive.
Screening O=C(CSc1nnnn1C1CCCCC1)N1CCOCC1 returned HT1080-NT tox 17%, IL-1B inflam inh -20, HT1080 IDH1KD tx 10%, DT40 TDP1 CPT inconclusive and DT40 TDP1 no CPT -11%.
`COc1ccc(-c2cc(=O)[nH]c(N3CCN(Cc4ccccc4)CC3)n2)cc1` gave HT1080-NT tox -3%, IL-1B inflam inh -7, HT1080 IDH1KD tx -2%, DT40 TDP1 CPT inconclusive and DT40 TDP1 no CPT inconclusive.
`CO/N=C/NC(=O)c1ccc([N+](=O)[O-])c(CS(=O)(=O)c2ccc(Cl)cc2)c1` gave HT1080-NT tox 14%, IL-1B inflam inh 0, HT1080 IDH1KD tx 19%, DT40 TDP1 CPT 7.3µM* and DT40 TDP1 no CPT 10µM*.
For Cc1ccc(S(=O)(=O)N(Cc2cccc(Cl)c2)C(=O)N2CCN(C)CC2)cc1 the results were HT1080-NT tox -1%, IL-1B inflam inh 2, HT1080 IDH1KD tx -1%, DT40 TDP1 CPT -2% and DT40 TDP1 no CPT -3%.
COc1ccc(-c2nn3c(=O)cc(CN4CCN(C(=O)Nc5ccc(C)c(Cl)c5)CC4)nc3s2)cc1 was read as DT40 TDP1 CPT -13% and DT40 TDP1 no CPT -10%.
For NS(=O)(=O)c1ccc(NC(=S)N2CCN(c3ccc(Cl)c(Cl)c3)CC2)cc1 the results were HT1080-NT tox inconclusive, IL-1B inflam inh 3, HT1080 IDH1KD tx inconclusive, DT40 TDP1 CPT 6.5µM* and DT40 TDP1 no CPT 6.5µM*.
`CC(=O)Nc1ccc(C(=O)NNC(=O)c2csc(N3CCOCC3)n2)cc1` gave HT1080-NT tox 0%, IL-1B inflam inh -28, HT1080 IDH1KD tx 0%, DT40 TDP1 CPT inconclusive and DT40 TDP1 no CPT 7.3µM*.
`COc1cc(OC)cc(-c2c(-c3ccc(F)cc3)c3cc(Br)ccc3n2C)c1` gave HT1080-NT tox 0%, IL-1B inflam inh 0, HT1080 IDH1KD tx 17%, DT40 TDP1 CPT 1% and DT40 TDP1 no CPT 0%.
`CC(C)(C)c1ccc(CC(=O)N2CCC2(C)C(=O)NCc2cccc3ccccc23)cc1` (centres undefined) gave HT1080-NT tox inconclusive, IL-1B inflam inh inconclusive, HT1080 IDH1KD tx 16µM*, DT40 TDP1 CPT 23µM* and DT40 TDP1 no CPT 26µM*.
CCCCNc1c(-c2cccc(-c3ccc(OC)cc3)c2)nc2cc(C)ccn12 was read as HT1080-NT tox inconclusive, IL-1B inflam inh -71*, HT1080 IDH1KD tx inconclusive, DT40 TDP1 CPT 16µM* and DT40 TDP1 no CPT 18µM*.
Screening CCn1c(=O)cc(SCC(=O)N2CCN(c3cc(C)ccc3C)CC2)c2ccccc21 returned DT40 TDP1 CPT 16µM* and DT40 TDP1 no CPT inconclusive.
